Assay outcomes deposited in PubChem by National Center for Advancing Translational Sciences (NCATS).
BAZ2B block = qHTS Assay for Inhibitors of BAZ2B; Bromodomain adjacent to zinc finger domain protein 2B (Homo sapiens), Q9UIF8; AlphaScreen BAZ2B-H3K14Ac peptide displacement; Potency, µM (titrated, usually from 114 µM), for inactives: at the highest dose activity change, negative = inhibition, most hits filed as inhibitors; actives 4.4% (n = 360,000); AID 504333, 2011; also: % is scaled to controls: 0 for no effect and ±100 for the full control effect; nearly all actives have a fitted effect of over 60% in size
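Compounds, titrated to a top concentration of 110 uM, were incubated 30 min at room temperature with preformed BAZ2B/acetyl-K14 H3 peptide complex (50 nM each). Proximity signal was measured by AlphaScreen after 20 min with beads.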
HP1b binding inh = HTS for Inhibitors of HP1-beta Chromodomain Interactions with Methylated Histone Tails; AlphaScreen HP1-beta / biotin-H3K9me3 peptide binding; AID 540317, 2011; actives 0.56% (n = 390,000); Chromobox protein homolog 1 (Homo sapiens), P83916; Potency, µM (top dose mostly 114 µM), inactives show at the top dose activity change, negative = inhibition, usual class: inhibitors; also: nearly all actives have a fitted effect of over 70% in size
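AlphaScreen: HP1-beta (50 nM) preformed 30 min with biotin-H3(1-18)K9me3 peptide (50 nM) in PBS pH 7.4, 0.01% Tween-20. Compound added for 30 min at RT, then streptavidin donor/nickel chelate acceptor beads (10 ug/mL) for 30 min.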
JMJD2A Tudor = qHTS Assay for Inhibitors of JMJD2A-Tudor Domain. Lysine-specific demethylase 4A (Homo sapiens), O75164. Potency, µM (doses to about 114 µM), without a hit: top-dose activity change, negative = inhibition, hits mostly inhibitors. AlphaScreen JMJD2A-Tudor / H3K4me3 peptide binding. actives 4.4% (n = 390,000); also: % is scaled to controls: 0 for no effect and ±100 for the full control effect; nearly all actives have a fitted effect of over 50% in size
Target sequence (O75164 whole entry, looked up, the tested form may be a part): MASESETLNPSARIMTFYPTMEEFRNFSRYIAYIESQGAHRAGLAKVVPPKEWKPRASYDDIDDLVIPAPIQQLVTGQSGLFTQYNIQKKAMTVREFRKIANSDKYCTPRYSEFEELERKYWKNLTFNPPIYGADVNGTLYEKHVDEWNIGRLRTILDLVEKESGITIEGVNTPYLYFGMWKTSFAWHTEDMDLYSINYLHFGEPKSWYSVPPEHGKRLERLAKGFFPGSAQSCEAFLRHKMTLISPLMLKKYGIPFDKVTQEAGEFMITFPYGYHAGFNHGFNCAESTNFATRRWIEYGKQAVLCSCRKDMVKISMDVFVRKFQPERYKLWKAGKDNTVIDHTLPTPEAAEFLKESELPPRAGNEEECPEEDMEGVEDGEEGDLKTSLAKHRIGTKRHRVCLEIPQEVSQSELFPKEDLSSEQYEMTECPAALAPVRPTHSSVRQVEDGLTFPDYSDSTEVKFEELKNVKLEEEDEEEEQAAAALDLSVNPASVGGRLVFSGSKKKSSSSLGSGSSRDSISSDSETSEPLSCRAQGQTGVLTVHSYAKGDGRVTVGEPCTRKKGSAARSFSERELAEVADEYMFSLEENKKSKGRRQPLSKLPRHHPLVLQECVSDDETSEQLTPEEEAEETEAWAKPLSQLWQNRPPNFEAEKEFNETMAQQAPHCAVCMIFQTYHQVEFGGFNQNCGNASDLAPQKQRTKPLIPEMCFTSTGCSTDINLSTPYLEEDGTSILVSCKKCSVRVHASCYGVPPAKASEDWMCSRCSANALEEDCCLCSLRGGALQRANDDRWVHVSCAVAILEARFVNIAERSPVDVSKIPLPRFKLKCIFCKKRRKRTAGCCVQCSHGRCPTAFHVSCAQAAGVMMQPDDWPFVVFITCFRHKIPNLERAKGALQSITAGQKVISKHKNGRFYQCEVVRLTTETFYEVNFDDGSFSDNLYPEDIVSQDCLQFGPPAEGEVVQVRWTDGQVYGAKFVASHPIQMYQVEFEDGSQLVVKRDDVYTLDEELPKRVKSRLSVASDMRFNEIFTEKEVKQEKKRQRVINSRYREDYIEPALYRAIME
GLS inhibitor = qHTS for Inhibitors of Glutaminase (GLS). Glutaminase kidney isoform, mitochondrial (Homo sapiens), O94925. GLS enzymatic activity, qHTS titration. Potency, µM (titrated, usually from 45.5 µM), for the others: at the top dose activity change, negative = inhibition, most hits filed as inhibitors. actives 0.21% (n = 410,000); also: % is scaled to controls: 0 for no effect and ±100 for the full control effect
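Enzyme dispensed in phosphate buffer (45 mM, pH 8.2, 0.02% Tween-20), compounds pinned in, then 1 mM L-glutamine solution and the glutamate oxidase–HRP–Amplex Red mix added; fluorescence read immediately and again after 30 min at room temperature.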
G9a block = qHTS Assay for Inhibitors of Histone Lysine Methyltransferase G9a; G9a H3K9 monomethylation, AlphaScreen, 2 h; AID 504332, 2011; actives 8.8% (n = 350,000); Potency, µM (titrated, usually from 102 µM), for inactives: at the highest dose activity, negative = inhibition, usual class: inhibitors; also: % is scaled to controls: 0 for no effect and ±100 for the full control effect; nearly all actives have a fitted effect of over 75% in size
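Chemiluminescent proximity detection of H3K9 monomethylation, read after 10 min bead incubation in the dark. Reaction: 20 nM G9a, 500 nM biotin-H3K9 peptide, 20 uM SAM cofactor, 2 h, room temperature, following 15 min enzyme-compound preincubation.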
Numbers without * were called inactive; ? = inconclusive; · = not tested or not shown; ! = not active in a repeat; [ ] = dose if it differs, or a comment. Sampled rows, rich in hits. Any-hit rate of the full collection: about 10%. Calls follow the shape of the dose curve; as a rule, active = well fitted curve in the direction sought with a large enough effect; inconclusive = small, poorly fitted or top-dose-only effect, or another doubt; inactive = no such curve, though single readings can be large; an effect the other way counts as inactive or inconclusive. Potency is read from the fitted curve at half-maximal effect.

SMILES | BAZ2B block | HP1b binding inh | JMJD2A Tudor | GLS inhibitor | G9a block
CC1CCCN(c2c([N+](=O)[O-])c(=O)oc3ccccc23)C1 (stereo unspecified) | 8% | 27% | -8% | 0% | 45µM*
COc1ccc(N2CCN(Cc3nc4c(c(=O)[nH]c(=O)n4C)n3CC(C)C)CC2)cc1 | -38% | 29% | -19% | -2% | 25µM*
CC(OC(=O)c1nn(C)c(=O)c2ccccc12)C(=O)Nc1ccc(S(N)(=O)=O)cc1 (stereo unspecified) | 6% | 9% | -11% | 2% | 2%[12.7 µM]
C(=NNc1ccc2ccccc2n1)c1ccccn1 | · | · | · | 20% | ·
COc1cc(C(=O)Oc2c(OC)cc(C(=S)N3CCOCC3)cc2OC)cc(OC)c1OC | -33% | 21% | -28% | -3% | ?
Cc1ccc(-c2nc(C#N)c(N3CCCCC3)o2)cc1 | ? | -13% | -21% | 0% | 20µM*
O=C(NNC(=S)Nc1ccccc1)c1ccncc1 | -8% | 12% | -4% | 19% | ?
COc1cccc(C2=NOC(C(=O)N3CCc4ccccc4C3)C2)c1 (stereo unspecified) | 11% | 36% | -12% | -2% | 7.9µM*
Cc1ccc(/C=N/Nc2nncn2N)cc1 | -6% | 75% | -12% | 22% | 5%[2.33 µM]
Cc1ccc(S(=O)(=O)c2nc(/C=C/c3ccccc3)oc2N2CCC(C(N)=O)CC2)cc1 | · | · | · | 4% | ·
Oc1cccc2c(NC(=S)Nc3ccc(OC(F)F)cc3)cccc12 | 45µM* | ? | ? | 0% | 45µM*
Cc1ccc(C(=O)CC2(O)C(=O)N(C)c3ccccc32)s1 (stereo unspecified) | -10% | 47% | 3% | -3% | 45µM*
COCCNC(=O)CSc1nnc(-c2ccc(OC)c(OC)c2)c(-c2ccc(OC)c(OC)c2)n1 | -4% | -6% | -11% | ? | -7%[59 µM]
Cc1cccc(Cc2c(C)nc3nc(SCc4ccccc4C)nn3c2C)c1 | 10% | 8% | -13% | -15% | 25%[59 µM]
CN(C)c1ccc(N=c2sc3ccccc3n2C)cc1 | 7.9µM* | 10µM* | 10µM* | 75% | ?
O=C(NCC(c1ccco1)N1CCCCC1)c1ccc2c(c1)S(=O)(=O)c1ccccc1C2=O (stereo unspecified) | ? | 6% | ? | -12% | 40µM*
COc1ccc(O)c(-c2c(-c3ccc(Cl)cc3)n[nH]c2C)c1 | ? | -32% | ? | 28% | 25µM*
Cc1cc(C)nc(N/N=C/c2ccc(N3CCOCC3)cc2)n1 | -15% | 32% | -11% | ? | 30%
COc1cccc(-c2ccc(C#N)c(=O)[nH]2)c1 | 0% | 37% | 3% | 0% | 9%
CCC(Oc1ccc(F)cc1)C(=O)Nc1nc(-c2ccc(F)cc2)ns1 (stereo unspecified) | 29% | 86% | 14% | -2% | 47%[59 µM]
Cc1cccn2c(=O)c3cc(C(=O)NC4CCCC4)c(=N)n(Cc4ccc(F)cc4)c3nc12 | -1%[57.1 µM] | 59% | 9% | -19% | -1%
CCCn1cnc2cc(NCc3ccccn3)ccc21 | 50µM* | 1% | 56µM* | 4% | 10µM*
COc1ccc(C2/C(=C(\O)c3ccc4c(c3)OCCO4)C(=O)C(=O)N2c2nc(C)c(C(C)=O)s2)cc1 (stereo unspecified) | ? | 7% | -28% | 3% | 45µM*
CC(c1n[nH]c(=S)n1-c1ccccc1)N1CCCCC1 (stereo unspecified) | -21% | 47% | 7.1µM* | ? | 18µM*
CC(C)c1cc(CNC(=O)CC2C(=O)NCCN2CC2CCCCC2)on1 (stereo unspecified) | -2% | 40% | -15% | 0% | 50µM*
SMILES | BAZ2B block | HP1b binding inh | JMJD2A Tudor | GLS inhibitor | G9a block
Cc1nc2ccc([N+](=O)[O-])cc2nc1C | -17% | 27% | -18% | -13% | 0%
Cc1ccc(C(=O)Nc2sc3c(c2C(=O)O)CCCC3)o1 | -33% | 19% | -3% | -4% | ?
CCc1ccccc1NC(=O)CN(C)C(=O)CSc1nnc(Nc2cccc(C)c2C)s1 | -10% | 19% | -19% | 8% | 16µM*
Cc1ccc(CN(Cc2ccco2)C(=S)NCC(=O)O)cc1 | -6% | 14% | -13% | 6% | 32µM*
COc1ccc2[nH]c(=S)[nH]c2c1 | 10% | 16% | 56µM* | -3% | 4.5µM*
COc1ccc(-c2nc(C#N)c(N3CCCCCC3)o2)cc1 | 28µM* | -28% | ? | -2% | ?
COc1ccc(C(=O)NC(=S)Nc2ccc(N3CCCC3)cc2)cc1 | -28% | -10% | -19% | 0% | ?
CC(C)(C)NC(=O)[C@@H]1CN(Cc2cccnc2)CCN1C[C@@H](O)C[C@@H](Cc1ccccc1)C(=O)N[C@H]1c2ccccc2C[C@H]1O | · | 8% | 89µM* | 5% | ·
C=Cc1ccc(C(=O)N2CCCC(Nc3ccc4c(c3)OCCO4)C2)cc1 (stereo unspecified) | ? | -30% | ? | 4% | 40µM*
Cc1ccc(NC(=O)CSc2nnc(-c3cccs3)n2Cc2ccco2)cc1 | ? | -8% | ? | -7% | ·
CCN(CC)Cc1cc2ccccc2c2c1COC2 | -4% | 44% | -2% | 6% | -15%
Fc1ccccc1CN1CCCCCCC1 | 50µM* | ? | 4µM* | 0% | -50%[12.7 µM]
NNc1nncc2ccccc12 | · | · | · | 1%[20 µM] | 7.9µM*!
CC(=O)c1cc(-c2ccccc2)n(CC(=O)N2CCN(C3CCCC3)CC2)c1C | 50µM* | -14% | 12%[11.4 µM] | -10% | 7%[12.7 µM]
Cc1nnc(SCC(=O)NC2CCCC2)n1CCc1ccccc1 | 0% | 40% | -1% | -7% | -9%
COc1cc2c(cc1OC)C(COc1ccccc1OC)N(C(=O)c1ccccc1OC)CC2 (stereo unspecified) | -20% | 34% | -23% | 5% | 1%[59 µM]
CCOC(=O)c1c(C)[nH]c(C)c1S(=O)(=O)N(C)CC(=O)NCc1ccc(Cl)cc1 | 21% | 51% | -29% | 11% | -8%[59 µM]
O=C(NC(=S)N1CCN(C(c2ccccc2)c2ccccc2)CC1)c1ccc(S(=O)(=O)N2CCOCC2)cc1 | -38% | 14% | -25% | 9% | -4%[59 µM]
Cc1ccc(-c2csc(=Nc3cccnc3)n2CCCn2ccnc2)cc1C | 13µM* | ? | ? | 11% | ?
O=c1c(-c2cccs2)nc2cnc(Oc3cccc(Cl)c3)nc2n1C1CC1 | · | · | · | · | -9%[12.7 µM]
